# Screening data (PubChem BioAssay)
# FLuc inh – inhibitors of firefly (Photinus pyralis) luciferase; purified P. pyralis luciferase, luminescence, biochemical; 76,000 tested, 2.5% active; Potency, µM (doses to about 115 µM), most hits filed as inhibitors; further: nearly all actives have a fitted effect of over 65% in size
# Target sequence (P08659 whole entry, looked up): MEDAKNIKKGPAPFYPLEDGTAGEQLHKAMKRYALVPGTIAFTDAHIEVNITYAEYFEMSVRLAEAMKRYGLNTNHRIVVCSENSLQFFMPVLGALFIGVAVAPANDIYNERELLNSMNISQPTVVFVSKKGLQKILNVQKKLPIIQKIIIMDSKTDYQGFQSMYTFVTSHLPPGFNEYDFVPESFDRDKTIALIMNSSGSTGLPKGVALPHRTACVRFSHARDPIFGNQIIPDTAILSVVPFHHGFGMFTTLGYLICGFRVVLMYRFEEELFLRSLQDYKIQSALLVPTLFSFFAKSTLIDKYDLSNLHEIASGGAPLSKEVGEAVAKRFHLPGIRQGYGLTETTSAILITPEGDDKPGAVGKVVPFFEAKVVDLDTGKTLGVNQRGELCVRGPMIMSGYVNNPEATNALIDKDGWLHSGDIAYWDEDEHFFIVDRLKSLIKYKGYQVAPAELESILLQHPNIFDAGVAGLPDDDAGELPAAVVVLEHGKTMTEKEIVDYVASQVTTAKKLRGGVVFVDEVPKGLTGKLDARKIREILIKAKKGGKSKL
#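 Luminescence read by CCD imager after adding enzyme (10nM final) to wells holding compound, titrated in qHTS. Substrates 10uM each D-luciferin and ATP; buffer 50mM Tris acetate pH 7.5, 10mM Mg acetate, Tween-20, BSA.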
# hNpr1 antagonist – blocks ANP-stimulated signaling of human Npr1 receptor. HEK293 hNpr1 GloSensor cGMP, ANP-stimulated luminescence. Potency, µM (top dose mostly 46.3 µM), for inactives: top-dose activity change, negative = inhibition, actives largely listed as inhibitors. AID 1347048. P16066. 76,000 tested, 1.6% active; calls by dose curve; further: nearly all actives have a fitted effect of over 60% in size
#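 HEK293 cells stably expressing human Npr1 and cGMP GloSensor pGS-40F, loaded 2 h with 2% GloSensor reagent, given compound 30 min at room temperature. Luminescence read before and 20 min after 0.1 nM hNppA.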
# 3T3 cytotox – cytotoxic compounds in NIH 3T3 cells. NIH 3T3 viability, CellTiter-Glo ATP luminescence, 48-72 h. Potency, µM (series often up to 96.7 µM), without a hit: at the top dose activity change, negative = cytotoxicity, hits mostly inhibitors. 94,000 tested, 4.3% active. AID 1345082; further: nearly all actives have a fitted effect of over 55% in size
#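 Viability of NIH 3T3 cells after 48 or 72 hr compound treatment at 37 °C was assessed by CellTiter-Glo, with luminescence imaged following a 10 min room-temperature step.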
# HEK cytotox – HEK 293 cell cytotoxicity. HEK 293 viability, ATP luminescence (CellTiter-Glo), 48-72 h. Potency, µM (series often up to 115 µM), without a hit: at the highest dose activity change, negative = cytotoxicity, most hits filed as inhibitors. 94,000 tested, 6.6% active; further: nearly all actives have a fitted effect of over 60% in size
#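 Cells seeded first (HEK 293, 250 cells/well), then compound added by pintool. Incubation ran 48 or 72 hr at 37 degree Celsius. CellTiter-Glo was added and luminescence imaged after 10 min at room temperature.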
# * hit, by the source's call; i = inactive; u = inconclusive; x = no result shown; [ ] = dose if it differs, or a comment. An excerpt weighted towards active compounds, which were near 11% of everything screened. Unless noted, the call rests on the fitted dose curve; in most records, active means well fitted curve in the direction sought with a large enough effect; inconclusive means small, poorly fitted or top-dose-only effect, or another doubt; inactive means no such curve, though single readings can be large; an effect the other way counts as inactive or inconclusive. On the % scale 0 is the no-effect control and ±100 the full control effect; potency means the concentration at half of the fitted maximal effect.
SMILES,FLuc inh,hNpr1 antagonist,3T3 cytotox,HEK cytotox
Cc1cc(=O)n(CC(=O)Nc2ccc(C(C)C)cc2)c(N2CCN(c3ccccc3)CC2)n1,i,-1.1%,31.6µM*,u
COc1ccccc1CN1CCCn2nc(C)c(-c3cccnc3N3CCOCC3)c21,i,-16.0%[70.6 µM],u,u
Clc1ccccc1C1(c2ccnc(NC3CC3)n2)CCNCC1,i,-9.7%,u,u
O=C1CCN(CC(O)C(F)(F)F)c2cc3c(cc2CN1Cc1ccco1)OCO3 (centres undefined),x,x,u,-16.6%
CCN1c2cc(C(=O)N3CCN(c4cccc(C)c4)CC3)ccc2C(=O)N2CCCCC21 (centres undefined),i,-1.0%,u,u
CN1C(=O)[C@@H]2C[C@@H](CN2Cc2ccccc2)Oc2ccccc21,i,-2.0%[70.6 µM],-7.1%[138 µM],3.4%[172 µM]
Cc1nc(CN2C(=O)OC3(CCN(Cc4ccc(C(C)C)cc4)CC3)C2(C)c2ccccc2)cs1 (centres undefined),i,3.2%,44.7µM*,u
COC(=O)[C@@H]1Cc2c([nH]c3ccccc23)[C@H]2C[C@@H](NCCN3CCOCC3)C[C@@H](c3ccc(OC(F)(F)F)cc3)N21,i,4.6%,22.4µM*,25.1µM*
COCCCNC(=O)c1ccc2nnc(C3CCCC3)n2c1,x,x,-22.4%[138 µM],-0.8%[172 µM]
CCc1cccc2c(C(CC(=O)N3CCc4ccccc4C3)c3cccc4c3OCO4)c[nH]c12 (centres undefined),i,-9.6%,17.8µM*,u
CC(Oc1ccccc1)C(=O)N1CC(Oc2ccccc2-c2nc(-c3ccccc3)no2)C1 (centres undefined),x,x,35.5µM*,44.7µM*
O=C(NC1CCCCCC1)c1cn2cc(-c3ccc(F)cc3)sc2n1,x,x,u,-29.7%
CCCS(=O)(=O)N1CC(CNC(C)=O)C2(CCCCC2)C1 (centres undefined),x,x,-15.4%,-9.9%
O=C(NC1C[C@H]2CC[C@@H](C1)N2C(=O)C1(c2ccccc2)CC1)c1ccc(F)cc1 (some centres undefined),i,-0.2%,-29.4%,-14.5%
CCc1cc(=O)n(CC(=O)N2CCN(c3ccc(OC)cc3)CC2)c(N2CCOCC2)n1,i,-13.8%,-18.5%,u
CC1=C[C@@H](CNC(=O)Nc2ccccc2)[C@H](C(C)C)C[C@H]1Cc1nnc(-c2ccncc2)o1,i,u,u,22.4µM*
O=C(NCCc1ccc(Cl)cc1)C1CCCN(Cc2cccc(-c3ccsc3)c2)C1 (centres undefined),x,x,14.1µM*,22.4µM*
CC1=NS(=O)(=O)N(C)C=C1C(=O)OCc1nc(-c2ccccc2)no1,i,-9.1%,-24.0%,u
CC1(C)[C@H](Cc2cc(CN3CCOCC3)on2)C[C@@H]1NC(=O)Nc1ccc(F)cc1,u,-14.2%[70.6 µM],u,u
O=C1NC2(CCN(C(=O)Cc3ccccc3)C2)OCc2ccccc21 (centres undefined),i,14.0%[70.6 µM],-29.3%[138 µM],100µM*
COCCn1c(CN2C(=O)CCc3ccccc32)nnc1C1CC(N)C1 (centres undefined),i,10.6%,i,0.2%
COc1ccc2c(c1)CN(Cc1ccccc1)C(=O)CCN2C(C)=O,x,x,u,-19.6%
O=C(c1ccccc1F)N1CCC2(CC1)NCCc1c2[nH]c2ccccc12,i,2.8%,-6.5%,79.4µM*
O=C1COc2ccc(OCc3ccccc3)nc2CN1Cc1ccccc1F,i,u,100µM*,u
CCC1C(=O)NCCN1Cc1cn(-c2cccc(F)c2)nc1-c1ccc(C)o1 (centres undefined),28.2µM*,-7.3%,u,u
SMILES,FLuc inh,hNpr1 antagonist,3T3 cytotox,HEK cytotox
CC1=C[C@@H](CNC2CCOCC2)[C@H](C(C)C)C[C@H]1Cc1nc2ccc(Cl)cc2[nH]1,i,-3.7%[70.6 µM],100µM*,u
COc1ccc(-n2nc(C)c([C@@H]3C=C[C@@H](NCc4ccc(C(C)C)cc4)C3)c2C)cc1,25.1µM*,u,31.6µM*,31.6µM*
O=C(c1ccc(CCC2COc3ccccc3O2)cc1)N1CCCCC1 (centres undefined),35.5µM*,u,u,u
Cc1ccccc1C(=O)N1CCCC1C(=O)N1CCC(c2nc3ccncc3[nH]2)C1 (centres undefined),x,x,-11.5%,-3.0%
COc1cncc(N2CC3(COCC(=O)N(Cc4cccc(OC(F)(F)F)c4)C3)C2)c1,i,-2.2%[70.6 µM],u,u
CCCCNC(=O)c1cccc2c1CCN2C(=O)Nc1ccc(C)cc1,u,1.41µM*,u,u
Cc1ccccc1-c1nccn2c(C3CN(Cc4ccc(O)cc4)C3)ncc12,i,4.4%[70.6 µM],79.4µM*,u
Cc1cnc(C(=O)N[C@@H]2CCC[C@@H]2C(=O)Nc2ccc(C)c(F)c2)cn1,i,-1.4%,-16.9%,-19.4%
